# Where “and” joins values, the source holds several entries; their conditions need not be identical. Identical values can stand only once. Inconclusive results are not listed. Some compounds were tested as several samples or in several runs, with calls that do not always agree. Calls of active or inactive are those of the source. How the source made its calls, unless noted: active means hit-call score of the fitted dose curve at least 0.9, where 1 is the maximum; inactive means score below 0.9.
# Tests used:
# [1] = target: Glucocorticoid receptor (Homo sapiens) (UniProt P04150); experiment: ATG_GR_TRANS: Attagene TRANS-FACTORIAL HepG2 Assay for human Glucocorticoid Receptor (GR) (AID 2282978; active means hit-call score of the fitted dose curve at least 0.9, where 1 is the maximum;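 further: activators score as hits since higher reporter transcript over DMSO is fitted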); settings: HepG2 Attagene TRANS GR reporter, mRNA transcription
# Glucocorticoid receptor (Homo sapiens), sequence (P04150 whole entry, looked up, the tested form may be a part): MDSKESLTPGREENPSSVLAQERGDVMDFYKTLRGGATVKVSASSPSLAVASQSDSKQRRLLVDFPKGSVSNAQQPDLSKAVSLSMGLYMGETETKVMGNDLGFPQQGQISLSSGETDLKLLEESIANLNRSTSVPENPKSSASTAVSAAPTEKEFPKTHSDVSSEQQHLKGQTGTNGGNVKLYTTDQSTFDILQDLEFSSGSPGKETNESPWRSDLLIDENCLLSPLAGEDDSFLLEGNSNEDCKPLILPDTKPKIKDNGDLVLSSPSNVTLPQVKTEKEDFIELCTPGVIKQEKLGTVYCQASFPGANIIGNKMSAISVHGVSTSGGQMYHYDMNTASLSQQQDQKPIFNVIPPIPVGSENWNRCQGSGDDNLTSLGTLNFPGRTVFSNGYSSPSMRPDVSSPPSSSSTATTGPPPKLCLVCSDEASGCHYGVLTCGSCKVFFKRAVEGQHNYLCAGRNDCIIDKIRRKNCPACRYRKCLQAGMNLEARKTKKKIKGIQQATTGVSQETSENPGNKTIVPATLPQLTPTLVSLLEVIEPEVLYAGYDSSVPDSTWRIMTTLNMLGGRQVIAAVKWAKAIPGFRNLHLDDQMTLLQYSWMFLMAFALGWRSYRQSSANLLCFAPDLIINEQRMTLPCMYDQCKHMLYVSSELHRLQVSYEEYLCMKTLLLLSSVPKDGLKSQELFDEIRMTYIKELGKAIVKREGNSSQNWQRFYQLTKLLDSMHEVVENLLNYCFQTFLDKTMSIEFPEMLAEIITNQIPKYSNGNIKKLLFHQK
# How it was run: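 Reporter transcript levels, detected by fluorescence after RT-PCR and capillary electrophoresis, served as the endpoint. HepG2 cells bearing transfected GAL4-UAS reporters responsive to NR-GAL4 chimeras were incubated with compound 24 h; DMSO defined baseline.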
# [2] = target: Oxysterols receptor LXR-alpha (Homo sapiens) (UniProt Q13133); experiment: ATG_LXRa_TRANS: Attagene TRANS-FACTORIAL HepG2 Assay for human Liver X Receptor alpha (LXRa) (AID 2282980; active means hit-call score of the fitted dose curve at least 0.9, where 1 is the maximum); settings: HepG2 Attagene TRANS reporter, LXRa transactivation
# Oxysterols receptor LXR-alpha (Homo sapiens), sequence (Q13133 whole entry, looked up): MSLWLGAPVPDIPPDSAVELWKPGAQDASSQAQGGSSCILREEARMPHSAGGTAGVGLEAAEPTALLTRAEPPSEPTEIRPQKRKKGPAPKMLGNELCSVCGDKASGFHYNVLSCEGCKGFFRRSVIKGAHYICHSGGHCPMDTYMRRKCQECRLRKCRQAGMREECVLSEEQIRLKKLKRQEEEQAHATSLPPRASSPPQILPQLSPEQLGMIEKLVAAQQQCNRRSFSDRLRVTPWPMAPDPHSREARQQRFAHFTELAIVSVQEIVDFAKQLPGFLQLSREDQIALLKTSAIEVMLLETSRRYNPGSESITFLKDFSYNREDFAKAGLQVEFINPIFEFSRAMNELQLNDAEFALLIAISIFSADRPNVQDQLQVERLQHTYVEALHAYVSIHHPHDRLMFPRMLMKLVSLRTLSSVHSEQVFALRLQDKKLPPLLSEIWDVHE
# How it was run: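 Transient HepG2 transfectants, 24 h dosing, RT-PCR/CE mRNA reporter quantitation; gain-of-signal vs DMSO.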
# [3] = target: Oxysterols receptor LXR-beta (Homo sapiens) (UniProt P55055); experiment: ATG_LXRb_TRANS: Attagene TRANS-FACTORIAL HepG2 Assay for human Liver X Receptor beta (LXRb) (AID 2282981; active means hit-call score of the fitted dose curve at least 0.9, where 1 is the maximum); settings: HepG2 Attagene TRANS GAL4-LXRb reporter, mRNA
# Oxysterols receptor LXR-beta (Homo sapiens), sequence (P55055 whole entry, looked up, the tested form may be a part): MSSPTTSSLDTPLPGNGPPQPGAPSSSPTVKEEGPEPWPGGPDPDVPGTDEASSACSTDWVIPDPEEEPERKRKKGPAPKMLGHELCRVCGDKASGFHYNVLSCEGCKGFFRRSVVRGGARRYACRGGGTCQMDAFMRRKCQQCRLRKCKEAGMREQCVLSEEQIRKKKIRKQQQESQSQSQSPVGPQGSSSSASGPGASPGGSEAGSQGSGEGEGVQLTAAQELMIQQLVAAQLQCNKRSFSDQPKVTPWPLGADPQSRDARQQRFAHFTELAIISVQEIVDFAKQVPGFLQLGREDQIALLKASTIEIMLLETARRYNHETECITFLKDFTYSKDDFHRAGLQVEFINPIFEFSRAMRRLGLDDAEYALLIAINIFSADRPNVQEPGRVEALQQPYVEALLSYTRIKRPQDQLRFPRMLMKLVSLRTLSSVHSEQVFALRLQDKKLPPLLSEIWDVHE
# How it was run: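 Measures induction of a Gal4-driven reporter transcript in HepG2 cells expressing an exogenous LXRb-Gal4 fusion. Cells are exposed to compound for 24 h before RNA isolation and RT-PCR with capillary electrophoresis detection.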
# [4] = target: Hepatocyte nuclear factor 4-alpha (Homo sapiens) (UniProt P41235); experiment: ATG_HNF4a_TRANS: Attagene TRANS-FACTORIAL HepG2 Assay for human Hepatocyte Nuclear Factor 4 alpha (HNF4a) (AID 2282982; active means hit-call score of the fitted dose curve at least 0.9, where 1 is the maximum); settings: HepG2 HNF4a transactivation reporter, mRNA readout
# Hepatocyte nuclear factor 4-alpha (Homo sapiens), sequence (P41235 whole entry, looked up, the tested form may be a part): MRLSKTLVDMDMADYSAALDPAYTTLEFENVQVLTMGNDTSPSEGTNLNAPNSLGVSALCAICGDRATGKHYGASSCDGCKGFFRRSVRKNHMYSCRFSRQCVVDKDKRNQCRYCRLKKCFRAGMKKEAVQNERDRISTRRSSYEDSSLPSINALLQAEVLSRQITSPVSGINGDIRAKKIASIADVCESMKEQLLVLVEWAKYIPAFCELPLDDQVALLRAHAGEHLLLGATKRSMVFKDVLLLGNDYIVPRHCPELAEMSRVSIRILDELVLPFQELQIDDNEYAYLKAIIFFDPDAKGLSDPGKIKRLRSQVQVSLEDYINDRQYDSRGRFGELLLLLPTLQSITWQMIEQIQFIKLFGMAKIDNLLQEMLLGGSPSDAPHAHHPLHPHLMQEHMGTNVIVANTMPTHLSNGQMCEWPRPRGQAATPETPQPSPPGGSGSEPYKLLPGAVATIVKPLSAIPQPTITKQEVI
# How it was run: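 In this trans-factorial format, a chimeric HNF4a-GAL4 fusion drives a GAL4-UAS reporter in transfected HepG2 liver cells. After 24 h treatment, reporter mRNA induction is measured by RT-PCR with capillary electrophoresis, relative to DMSO.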
# [5] = ATG_M_06_TRANS: Attagene TRANS-FACTORIAL HepG2 Assay for M06 Transcription Factor (Internal Marker) (AID 2282983; active means hit-call score of the fitted dose curve at least 0.9, where 1 is the maximum); settings: HepG2 Attagene TRANS M06 internal marker reporter
# How it was run: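 Human liver HepG2 cells bearing transiently transfected chimeric NR-GAL4 reporter units were treated with chemicals for 24 h. Total RNA was reverse-transcribed, reporter sequences amplified and labelled, then quantified by capillary electrophoresis. Activity was fitted upward relative to DMSO.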
# [6] = ATG_M_32_TRANS: Attagene TRANS-FACTORIAL HepG2 Assay for M32 Transcription Factor (Internal Marker) (AID 2282984; active means hit-call score of the fitted dose curve at least 0.9, where 1 is the maximum;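 further: transcript level of a background control reporter unit measured by RT-PCR and capillary electrophoresis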); settings: HepG2 Attagene TRANS M32 internal marker reporter
# How it was run: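 After 24 h dosing of transfected HepG2 cells, total RNA was reverse-transcribed, reporter sequences PCR-amplified, 6-FAM labelled by primer extension and HpaI-digested before capillary electrophoresis. Signal increase over DMSO was fitted.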
# [7] = target: Nuclear receptor subfamily 4 group A member 2 (Homo sapiens) (UniProt P43354); experiment: ATG_NURR1_TRANS: Attagene TRANS-FACTORIAL HepG2 Assay for human Nuclear Receptor Related Protein 1 (NURR1) (AID 2282985; active means hit-call score of the fitted dose curve at least 0.9, where 1 is the maximum); settings: HepG2 Attagene TRANS reporter, mRNA readout
# Nuclear receptor subfamily 4 group A member 2 (Homo sapiens), sequence (P43354 whole entry, looked up, the tested form may be a part): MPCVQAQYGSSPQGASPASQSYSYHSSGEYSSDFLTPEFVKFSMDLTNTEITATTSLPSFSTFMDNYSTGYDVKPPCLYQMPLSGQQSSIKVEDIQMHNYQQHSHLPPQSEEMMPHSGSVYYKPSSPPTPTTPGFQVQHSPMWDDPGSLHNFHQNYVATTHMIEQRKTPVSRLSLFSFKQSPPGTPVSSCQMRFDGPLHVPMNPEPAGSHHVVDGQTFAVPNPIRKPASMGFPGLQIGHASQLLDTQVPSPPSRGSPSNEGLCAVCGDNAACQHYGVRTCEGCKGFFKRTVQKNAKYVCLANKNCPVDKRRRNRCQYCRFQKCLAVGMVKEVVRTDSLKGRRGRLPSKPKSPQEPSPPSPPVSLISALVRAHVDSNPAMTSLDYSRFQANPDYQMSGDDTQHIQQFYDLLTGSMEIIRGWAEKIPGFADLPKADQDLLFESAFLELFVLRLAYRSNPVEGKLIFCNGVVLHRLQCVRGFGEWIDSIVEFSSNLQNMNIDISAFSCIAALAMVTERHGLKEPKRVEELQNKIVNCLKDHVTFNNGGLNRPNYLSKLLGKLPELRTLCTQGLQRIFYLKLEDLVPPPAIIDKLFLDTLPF
# How it was run: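 Chimeric NR-Gal4 fusion activity measured in HepG2 after 24 h treatment. Reporter transcripts detected by RT-PCR and capillary electrophoresis fluorescence; positive-direction curve fitting against DMSO.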
# [8] = target: Transcriptional activator Myb (Homo sapiens) (UniProt P10242); experiment: ATG_Myb_CIS: Attagene CIS-FACTORIAL HepG2 Assay for human Myeloblastosis (Myb) Proto-Oncogene Transcription Factor (AID 2282986); settings: HepG2 Attagene CIS-FACTORIAL Myb reporter transcription; actives raise or lower the signal
# Transcriptional activator Myb (Homo sapiens), sequence (P10242 whole entry, looked up): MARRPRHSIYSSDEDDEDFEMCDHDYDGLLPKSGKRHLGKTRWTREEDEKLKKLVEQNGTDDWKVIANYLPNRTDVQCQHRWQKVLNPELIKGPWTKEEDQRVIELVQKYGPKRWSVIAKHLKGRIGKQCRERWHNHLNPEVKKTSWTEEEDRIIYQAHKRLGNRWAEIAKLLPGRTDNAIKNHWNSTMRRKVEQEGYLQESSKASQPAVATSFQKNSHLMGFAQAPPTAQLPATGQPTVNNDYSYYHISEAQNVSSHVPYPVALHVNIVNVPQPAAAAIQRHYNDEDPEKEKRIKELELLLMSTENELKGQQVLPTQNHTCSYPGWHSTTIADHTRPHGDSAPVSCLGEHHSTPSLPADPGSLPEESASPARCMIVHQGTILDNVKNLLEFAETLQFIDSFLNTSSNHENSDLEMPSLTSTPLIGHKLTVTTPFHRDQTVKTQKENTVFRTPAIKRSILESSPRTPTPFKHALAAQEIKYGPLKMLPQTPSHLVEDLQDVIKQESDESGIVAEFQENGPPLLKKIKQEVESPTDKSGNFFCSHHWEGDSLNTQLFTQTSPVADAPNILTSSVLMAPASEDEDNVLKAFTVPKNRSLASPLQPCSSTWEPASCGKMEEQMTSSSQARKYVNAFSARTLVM
# How it was run: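 Transiently transfected HepG2 cells, treated 24 h. Reporter mRNA quantified by RT-PCR/capillary electrophoresis; bidirectional fit relative to DMSO.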
# [9] = target: Nuclear respiratory factor 1 (Homo sapiens) (UniProt Q16656); experiment: ATG_NRF1_CIS: Attagene CIS-FACTORIAL HepG2 Assay for human Nuclear Respiratory Factor 1 (NRF1) Orphan Gene (AID 2282987); settings: HepG2 NRF1 cis-element reporter, Attagene multiplex; actives raise or lower the signal
# Nuclear respiratory factor 1 (Homo sapiens), sequence (Q16656 whole entry, looked up, the tested form may be a part): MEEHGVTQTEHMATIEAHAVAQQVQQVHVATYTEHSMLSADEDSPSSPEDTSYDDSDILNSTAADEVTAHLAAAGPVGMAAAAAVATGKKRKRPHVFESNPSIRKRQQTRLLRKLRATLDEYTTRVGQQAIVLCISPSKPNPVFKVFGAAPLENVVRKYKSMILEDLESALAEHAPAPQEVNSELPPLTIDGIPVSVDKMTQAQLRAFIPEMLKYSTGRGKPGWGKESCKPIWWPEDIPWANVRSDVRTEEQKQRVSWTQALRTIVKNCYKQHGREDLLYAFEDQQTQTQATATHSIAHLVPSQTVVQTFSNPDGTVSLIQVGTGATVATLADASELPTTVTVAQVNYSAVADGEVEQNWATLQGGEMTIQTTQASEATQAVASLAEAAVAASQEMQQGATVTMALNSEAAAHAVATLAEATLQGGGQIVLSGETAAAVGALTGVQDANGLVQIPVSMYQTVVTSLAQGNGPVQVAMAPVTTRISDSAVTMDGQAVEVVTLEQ
# How it was run: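 Cells (HepG2, transient MRTU transfection) are exposed to compound for 24 h, then RNA isolated and reporter mRNA amplified and fluorescently labelled. Fragments are separated by capillary electrophoresis; signal change is fitted bidirectionally relative to DMSO.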
# [10] = target: Myc proto-oncogene protein (Homo sapiens) (UniProt P01106); experiment: ATG_Myc_CIS: Attagene CIS-FACTORIAL HepG2 Assay for human Myelocytomatosis (Myc) Proto-Oncogene Transcription Factor (AID 2282990); settings: HepG2, Attagene cis-reporter transcription factor activity; actives raise or lower the signal
# Myc proto-oncogene protein (Homo sapiens), sequence (P01106 whole entry, looked up): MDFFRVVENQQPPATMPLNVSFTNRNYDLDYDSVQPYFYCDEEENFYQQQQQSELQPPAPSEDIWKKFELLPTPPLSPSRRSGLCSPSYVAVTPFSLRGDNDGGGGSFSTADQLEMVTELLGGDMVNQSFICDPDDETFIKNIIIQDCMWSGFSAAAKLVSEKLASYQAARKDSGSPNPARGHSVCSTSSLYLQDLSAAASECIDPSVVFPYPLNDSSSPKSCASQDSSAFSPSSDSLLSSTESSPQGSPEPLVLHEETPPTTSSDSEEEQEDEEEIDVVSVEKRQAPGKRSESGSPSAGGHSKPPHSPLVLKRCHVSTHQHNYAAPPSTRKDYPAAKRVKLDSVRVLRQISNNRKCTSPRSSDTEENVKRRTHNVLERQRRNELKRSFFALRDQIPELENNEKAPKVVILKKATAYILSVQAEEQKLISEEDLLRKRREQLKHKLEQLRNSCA
# How it was run: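 HepG2 cells transiently transfected with multiple cis-promoter-driven reporter transcription units, so endogenous TF activity is read. After 24 h compound exposure, reporter mRNA was quantified by RT-PCR, 6-FAM labelling, HpaI digestion and capillary electrophoresis; bidirectional fit versus DMSO.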
# [11] = ATG_NRF2_ARE_CIS: Attagene CIS-FACTORIAL HepG2 Assay for human Nuclear Factor Erythroid 2 Related Factor 2 (NFR2) response to Antioxidant Response Elements (ARE) (AID 2282992); settings: HepG2 Attagene ARE/NRF2 reporter, transcription factor activity; actives raise or lower the signal;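 on AC50: reporter mRNA level measured by RT-PCR and capillary electrophoresis fluorescence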
# How it was run: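 Readout: reporter mRNA quantified by RT-PCR plus FAM-labelled primer extension, HpaI digestion and capillary electrophoresis, 24 h after dosing transfected HepG2 cells. Gain or loss of signal is fitted bidirectionally against DMSO baseline.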
# [12] = ATG_Oct_MLP_CIS: Attagene CIS-FACTORIAL HepG2 Assay for human Octamer-Binding Transcription Factor (Oct) (AID 2282993); settings: HepG2 Attagene cis-factorial Oct reporter, mRNA; actives raise or lower the signal
# How it was run: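 HepG2, transient MRTU transfection, cis promoter elements; 24 h dosing; RT-PCR/CE fluorescence read-out of reporter mRNA; fit both directions vs DMSO.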
# [13] = target: Cellular tumor antigen p53 (Homo sapiens) (UniProt P04637); experiment: ATG_p53_CIS: Attagene CIS-FACTORIAL HepG2 Assay for human p53 Transcription Factor (AID 2282994); settings: HepG2 p53 cis-element reporter, Attagene mRNA; actives raise or lower the signal
# Cellular tumor antigen p53 (Homo sapiens), sequence (P04637 whole entry, looked up): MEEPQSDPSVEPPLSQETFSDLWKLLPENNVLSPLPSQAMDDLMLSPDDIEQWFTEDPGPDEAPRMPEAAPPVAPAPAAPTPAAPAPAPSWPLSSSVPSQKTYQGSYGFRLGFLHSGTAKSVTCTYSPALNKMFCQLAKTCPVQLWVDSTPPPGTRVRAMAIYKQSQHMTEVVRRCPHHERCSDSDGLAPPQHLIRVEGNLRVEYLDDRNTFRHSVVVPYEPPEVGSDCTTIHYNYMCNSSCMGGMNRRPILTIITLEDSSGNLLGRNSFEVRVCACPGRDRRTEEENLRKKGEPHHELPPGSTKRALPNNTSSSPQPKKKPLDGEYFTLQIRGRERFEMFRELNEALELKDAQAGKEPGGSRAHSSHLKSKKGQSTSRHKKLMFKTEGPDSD
# How it was run: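 Read-out: reporter mRNA by RT-PCR plus capillary electrophoresis with fluorescence detection. Human HepG2 liver cells carried transfected multi-reporter cis-element constructs, dosed 24 h. Gain or loss of signal fitted bidirectionally against DMSO control.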
# [14] = BSK_3C_TissueFactor: BioMAP Diversity Plus: 3C Assay for Tissue Factor Biomarker Activity (AID 2282997); settings: BioMAP 3C HUVEC, tissue factor biomarker readout; actives raise or lower the signal
# How it was run: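 Cells used were primary human umbilical vein endothelial cells. They were dosed with chemical, and after 24 h Tissue Factor was quantified by ELISA. Curves were fitted bidirectionally with DMSO as baseline.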
# [15] = BSK_3C_uPAR: BioMAP Diversity Plus: 3C Assay for Urokinase-type plasminogen activator receptor (uPAR) Biomarker Activity (AID 2282998); settings: BioMAP 3C HUVEC, uPAR biomarker ELISA; actives raise or lower the signal
# How it was run: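 A multiplexed primary-cell system built on human umbilical vein endothelium was used, with chemical present for 24 h before reading. Cell-surface uPAR was detected by ELISA; signal change in either direction counted against DMSO.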
# [16] = BSK_3C_VCAM1: BioMAP Diversity Plus: 3C Assay for Vascular cell adhesion molecule 1 (VCAM1) Biomarker Activity (AID 2282999); settings: BioMAP 3C HUVEC, VCAM1 ELISA, cytokine-stimulated; actives raise or lower the signal
# How it was run: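 Vascular primary endothelium (human umbilical vein) was exposed to chemicals and assayed 24 h later. VCAM-1 levels came from ELISA, with DMSO serving as baseline for bidirectional fitting.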
# [17] = BSK_4H_Eotaxin3: BioMAP Diversity Plus: 4H Assay for Eotaxin 3 Biomarker Activity (AID 2283000); settings: primary human endothelial cells (HUVEC); actives raise or lower the signal
# How it was run: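 Endothelial primary cells (human umbilical vein) exposed to compound for 24 h. ELISA detection of Eotaxin-3.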
# [18] = target: Bile acid receptor (Homo sapiens) (UniProt Q96RI1); experiment: ATG_FXR_TRANS: Attagene TRANS-FACTORIAL HepG2 Assay for Farnesoid X Receptor (FXR) (AID 2282979; active means hit-call score of the fitted dose curve at least 0.9, where 1 is the maximum;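 further: hits raise reporter mRNA above DMSO so AC50 marks FXR activation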); settings: HepG2 Attagene TRANS FXR-GAL4 reporter transcription
# How it was run: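 Chimeric FXR-GAL4 activity in transiently transfected human HepG2 liver cells is scored as induction of reporter mRNA after 24 h of dosing. Detection uses RT-PCR with fluorescent labelling and capillary electrophoresis, with DMSO serving as baseline.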
# [19] = ATG_NF_kB_CIS: Attagene CIS-FACTORIAL HepG2 Assay for human Nuclear Factor Kappa B (NF-kB) (AID 2282991); settings: HepG2 Attagene cis-factorial NF-kB reporter mRNA; actives raise or lower the signal
# How it was run: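 Measures mRNA induction of an NF-kB-responsive cis-element reporter in HepG2 cells transfected with multiple reporter units, sampled 24 h post-dosing; quantified by fluorescence after RT-PCR and capillary electrophoresis, fitted for activation or inhibition against DMSO.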
# [20] = ATG_NFI_CIS: Attagene CIS-FACTORIAL HepG2 Assay for human Nuclear Factor I (NFI) (AID 2282989); settings: HepG2 cis-regulatory reporter, NFI response element transcription; actives raise or lower the signal
# How it was run: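 Cells: human liver HepG2, transiently transfected with promoter-regulated reporter transcription units. Exposure 24 h. Detection: fluorescent RT-PCR products separated by capillary electrophoresis, normalised to DMSO negative control.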
smiles,measurement,setting,value
CC/C(=C(/CC)c1ccc(O)cc1)c1ccc(O)cc1,outcome,[1],inactive
same,outcome,[2],inactive
same,outcome,[3],inactive
same,outcome,[4],inactive
same,outcome,[5],inactive
same,outcome,[6],inactive
same,outcome,[7],inactive
same,outcome,[8],inactive
same,outcome,[9],inactive
same,AC50,[10],18.6 µM (active)
same,outcome,[10],inactive
same,AC50,[11],12.7 µM (active) [middle of 4 runs]
same,outcome,[11],inactive
same,AC50,[12],16.7 µM (active) and 11.1 µM (active) and 16.6 µM (active)
same,outcome,[12],inactive
same,AC50,[13],11.1 µM (active)
same,outcome,[13],inactive
same,AC50,[14],27.1 µM (active)
same,AC50,[15],16.6 µM (active)
same,AC50,[16],32.5 µM (active)
same,AC50,[17],27.6 µM (active)
COc1cc(C(=O)NC2CCN(C)CC2)ccc1Nc1ncc2c(n1)N(C1CCCC1)CC(F)(F)C(=O)N2C,outcome,[1],inactive
same,outcome,[18],inactive
same,outcome,[2],inactive
same,outcome,[3],inactive
same,outcome,[5],inactive
same,outcome,[8],inactive
same,outcome,[9],inactive
same,outcome,[10],inactive
same,outcome,[19],inactive
same,outcome,[11],inactive
same,AC50,[12],1.07 µM (active)
same,AC50,[13],1.94 µM (active)
same,AC50,[14],5.9 µM (active)
same,AC50,[15],22.7 µM (active)
same,AC50,[16],19.1 µM (active)
same,AC50,[17],14.6 µM (active)
C[C@]12CC[C@@H]3c4ccc(O)cc4CC[C@H]3[C@@H]1CC[C@H]2O,outcome,[1],inactive
same,outcome,[2],inactive
same,outcome,[3],inactive
same,outcome,[4],inactive
same,outcome,[5],inactive
same,outcome,[6],inactive
same,outcome,[7],inactive
same,outcome,[9],inactive
same,outcome,[20],inactive
same,outcome,[10],inactive
same,outcome,[11],inactive
same,AC50,[13],27.7 µM (active) and 10.4 µM (active) and 9.47 µM (active)
same,outcome,[13],inactive
same,AC50,[14],18.1 µM (active)
same,AC50,[15],16.7 µM (active)
same,outcome,[16],inactive
same,AC50,[17],25 µM (active)
